In the library only some 21% were active in any assay of this set; here they are far more common.
IL1B secr inh: inflammasome signaling inhibition, IL-1 beta readout; THP-1 LPS/ATP IL-1B secretion, AlphaLISA, 16 h; hits give low values; activity change, % at 57.5 µM; hit rate 4.7% among 360,000; AID 743279; in the data active means activity change below about -50%; inconclusive means mostly about -30% to -49%
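THP-1 cells pretreated 1 hr with compounds (up to 57.5 uM final), then stimulated with LPS (250 ng/mL final) plus ATP (1.25 mM final); secreted IL-1B measured by AlphaLISA after 16 hr, decreased signal indicating inhibition.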
D3 ag: D3 dopamine receptor (human) agonism; D3R DiscoveRx beta-arrestin cells, luminescence, 90 min; max activation, %; hit rate 0.58% among 410,000; AID 652048; in the data active means max activation above about 30%
Target sequence (P35462 whole entry, looked up): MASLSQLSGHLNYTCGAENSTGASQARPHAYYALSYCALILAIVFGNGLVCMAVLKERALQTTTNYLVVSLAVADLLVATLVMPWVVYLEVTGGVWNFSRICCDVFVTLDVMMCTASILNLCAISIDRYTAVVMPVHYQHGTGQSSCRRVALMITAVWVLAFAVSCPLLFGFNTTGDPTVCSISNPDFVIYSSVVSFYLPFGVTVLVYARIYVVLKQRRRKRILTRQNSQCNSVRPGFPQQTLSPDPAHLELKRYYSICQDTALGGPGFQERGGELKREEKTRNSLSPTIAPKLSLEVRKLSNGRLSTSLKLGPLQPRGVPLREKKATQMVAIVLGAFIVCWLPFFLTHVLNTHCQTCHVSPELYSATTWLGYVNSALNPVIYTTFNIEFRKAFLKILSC
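Cells at 1500/well, incubated overnight, then treated with pinned compounds (dopamine as control) for 90 min at 37 degrees C. DiscoveRx reagent added for 30 - 60 minutes at room temperature; luminescence read.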
D3 antag: blocks the human D3 dopamine receptor; P35462; max response, negative = inhibition, %; hit rate 2.5% among 360,000; AID 652054; D3R cells, DiscoveRx beta-arrestin luminescence, antagonist mode; hits give low values; in the data active means max response below about -50%; inconclusive means no clear call, values can overlap the other calls
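Cells plated overnight at 1500 cells/well, then exposed to library compounds with dopamine controls for 90 minutes at 37 degrees C. DiscoveRx reagent added for 30–60 minutes at room temperature; luminescence read, quantitative HTS format.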
DT40 TDP1 no CPT: qHTS for Inhibitors of human tyrosyl-DNA phosphodiesterase 1 (TDP1): qHTS in cells in absence of CPT. DT40 Tdp1-/- hTDP1 cells, no CPT, ATP luminescence, 48 h. Potency, µM (titrated, usually from 46.2 µM), most hits filed as inhibitors. hit rate 15% among 420,000. AID 686978, 2013; further: nearly all actives have a fitted effect of over 55% in size
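No-CPT arm: Tdp1-/-;hTDP1 DT40 cells (400/well) plus compounds, incubated ≥48 hr at 37 °C. Readout CellTiter-Glo luminescence.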
ClpP mod: qHTS Assay for Activators of ClpP; ATP-dependent Clp protease proteolytic subunit (Bacillus subtilis (strain 168)), P80244; purified B. subtilis ClpP, FRET peptide cleavage, 20 min; Potency, µM (doses to about 57.5 µM); hit rate 1.9% among 340,000; AID 651965, 2013; active means well fitted falling curve with a large enough effect; inconclusive means small, poorly fitted or top-dose-only effect; inactive means no such curve, though single readings can be large or run the other way; further: the source files actives as falling curves though it sought activators and does not explain the sign; nearly all actives have a fitted effect of over 65% in size
Target sequence (P80244 whole entry, looked up): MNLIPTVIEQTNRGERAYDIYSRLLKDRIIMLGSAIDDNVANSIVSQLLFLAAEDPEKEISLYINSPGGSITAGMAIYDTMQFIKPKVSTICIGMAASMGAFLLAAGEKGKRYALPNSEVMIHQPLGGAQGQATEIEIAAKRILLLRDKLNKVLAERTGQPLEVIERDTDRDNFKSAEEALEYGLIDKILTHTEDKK
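Buffer: 100 mM Tris/HCl pH8, 100 mM KCl, 0.05% low protease BSA, 2.5% glycerol, 0.01% Tween-20. ClpP 10 microg/mL final; 20 min RT; delta FRET normalized to ADEP and DMSO controls.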
DT40 TDP1 CPT: growth inhibition of DT40 Tdp1-/-;hTDP1 cells with camptothecin (screen for TDP1 inhibitors) | chicken DT40 Tdp1-/-;hTDP1 cells + 20 nM CPT, ATP luminescence, 48 h | Potency, µM (top dose mostly 46.2 µM), hits mostly inhibitors | AID 686979 | hit rate 12% among 420,000; further: nearly all actives have a fitted effect of over 55% in size
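Cell growth measured by CellTiter-Glo luminescence after a minimum 48 h, 37 C compound exposure with 20 nM CPT in Tdp1-knockout DT40 cells stably expressing hTDP1, seeded 400/well; qHTS titration format.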
Of the large screens only hits and unclear results are named; the others gave an inactive call. Unless noted, the call rests on the fitted dose curve; in most records, active means well fitted inhibition curve with a large enough effect; inconclusive means small, poorly fitted or top-dose-only effect; inactive means flat fitted curve, though single readings scatter.

CCC[C@@H](CN1CCC[C@H]1CN1C(N)=NC[C@H]1CC(C)C)N1C[C@@H](Cc2ccccc2)N(CCc2ccc(Cl)c(Cl)c2)C1=N	IL1B secr inh -68.5, DT40 TDP1 no CPT inconclusive, DT40 TDP1 CPT 20.6µM
COc1ccc(S(=O)(=O)Nc2ccc(S(=O)(=O)Nc3ccc(F)cc3)cc2)cc1C	DT40 TDP1 no CPT inconclusive
CCCCCCCn1c(=N)n(CC(=O)c2ccco2)c2ccccc21	IL1B secr inh -80, DT40 TDP1 no CPT inconclusive, DT40 TDP1 CPT 21µM
CCOC(=O)C1CCCN(c2c(C(=O)c3ccc(OCC)cc3)cnc3ccccc23)C1 (centres undefined)	DT40 TDP1 no CPT inconclusive, DT40 TDP1 CPT 18µM (no result: IL1B secr inh, D3 antag)
COc1cccc(NC(=S)N2CCN(c3ccc([N+](=O)[O-])cc3)CC2)c1	DT40 TDP1 no CPT 10µM, DT40 TDP1 CPT 6.5µM (no result: ClpP mod)
COCOCCn1cc(CN2CCS(=O)(=O)N(Cc3ccc(-c4ccc(F)cc4)cc3)C(C(C)C)C2=O)nn1 (centres undefined)	IL1B secr inh inconclusive, DT40 TDP1 no CPT 18µM, DT40 TDP1 CPT inconclusive
O=C(Nc1ccc(F)cc1F)c1cc(CN2CCOCC2)on1	none (no result: IL1B secr inh, D3 antag)
Cc1ccc(OCC(=O)N/N=C/C=C/c2ccco2)c(Br)c1	DT40 TDP1 no CPT inconclusive, DT40 TDP1 CPT 18.4µM
COc1ccc(NS(=O)(=O)c2ccc(N/N=C(\C)c3ccncc3)c([N+](=O)[O-])c2)cc1	D3 antag -65, DT40 TDP1 no CPT 7.3µM, DT40 TDP1 CPT 12µM
CNS(=O)(=O)c1cc(NC(=O)c2cncn2-c2ccccc2)ccc1C	none (no result: ClpP mod)
C[C@H]1CCCCO[C@H](CN(C)S(=O)(=O)c2cn(C)cn2)[C@@H](C)CN([C@@H](C)CO)C(=O)c2cc(NS(=O)(=O)c3ccccc3)ccc2O1	none
CCc1ccc(CNC(=O)c2ccc(NC(=O)N3CCSc4ncccc43)cc2)cc1	DT40 TDP1 no CPT inconclusive, ClpP mod 32µM, DT40 TDP1 CPT inconclusive (no result: IL1B secr inh, D3 antag)
COc1ccc(Nc2nc(N)c([N+](=O)[O-])c(NC3CCCCC3)n2)cc1	IL1B secr inh -95.4, DT40 TDP1 no CPT inconclusive, DT40 TDP1 CPT 16.4µM (no result: ClpP mod)
COc1nc(Nc2ccc(O)cc2)nc(OC(C(F)(F)F)C(F)(F)F)n1	IL1B secr inh inconclusive, DT40 TDP1 CPT inconclusive
c1ccc2c3c([nH]c2c1)CCNC3	D3 antag inconclusive (no result: ClpP mod)
CC1(C)CC(NC(=S)NC2CC2)CC(C)(C)N1	ClpP mod 35µM
Cc1ccc(S(=O)(=O)NCCC(=O)NC(C)CCc2ccccc2)cc1 (centres undefined)	DT40 TDP1 no CPT inconclusive (no result: ClpP mod)
Cc1ccc(Nc2nnc(-c3ccc(N4CCOCC4)c([N+](=O)[O-])c3)c3ccccc23)cc1	DT40 TDP1 no CPT 10.3µM, DT40 TDP1 CPT 11.6µM (no result: ClpP mod)
Cc1cccc(CNC(=O)C2CCN(c3nn4cc(-c5ccc(F)cc5)nc4s3)CC2)c1	none (no result: IL1B secr inh, D3 antag)
COc1ccc(Nc2nc(C(=O)NCc3ccco3)cs2)cc1	DT40 TDP1 no CPT inconclusive, DT40 TDP1 CPT 23µM
COc1ccccc1-c1cc(C(=O)NCc2ccco2)no1	none
Cc1cccc2c1cnn2C(=O)CCC(=O)NCC(C)c1ccccc1 (centres undefined)	none
C=CCc1cccc(/C=N/NC(=O)C(=O)Nc2ccc(C)cc2)c1O	DT40 TDP1 no CPT 5.2µM, DT40 TDP1 CPT 3.7µM (no result: ClpP mod)
CCN(CC)c1ccc(/C=N/N=C(c2ccccc2)c2ccccc2)c(O)c1	DT40 TDP1 no CPT 21µM, DT40 TDP1 CPT inconclusive
COc1ccc(-c2csc(N(CCCN(C)C)C(=O)c3ccccc3F)n2)cc1	IL1B secr inh inconclusive, D3 antag inconclusive, DT40 TDP1 no CPT 14.6µM, DT40 TDP1 CPT 9.2µM
COc1ccc(OC)c(NC(=O)c2ccc(NC3=NC4CS(=O)(=O)CC4S3)cc2)c1 (centres undefined)	none
CCCSc1nc2c(c(=O)[nH]1)C(c1ccc(F)cc1F)CC(=O)N2 (centres undefined)	DT40 TDP1 no CPT inconclusive, DT40 TDP1 CPT inconclusive (no result: IL1B secr inh, D3 antag)
Cc1sc2ncnc(SCC(=O)Nc3nc(-c4ccc(F)c(F)c4)cs3)c2c1C	DT40 TDP1 no CPT 20.6µM (no result: ClpP mod)
Cc1ccccc1CN(C)C[C@@H]1OCc2cnnn2CCCC(=O)N([C@@H](C)CO)C[C@H]1C	none
CSC[C@@H]1NC(=S)N(c2ccc(C)cc2)C1=O	DT40 TDP1 no CPT 2.3µM, DT40 TDP1 CPT 5.2µM
CN(C)c1ccc(CN(C(=O)c2ccc(Cl)c([N+](=O)[O-])c2)C2CCS(=O)(=O)C2)cc1 (centres undefined)	IL1B secr inh -75, DT40 TDP1 no CPT inconclusive, DT40 TDP1 CPT inconclusive
CC(=O)NC1=NN(C(C)=O)C(C)(c2ccccc2)S1 (centres undefined)	DT40 TDP1 no CPT 5.8µM, DT40 TDP1 CPT 5.8µM
Cc1ccc(/C=N/NC(=O)c2cc(C3CC3)nc3ccccc23)o1	DT40 TDP1 no CPT 3.66µM, DT40 TDP1 CPT 4.11µM
Cn1nnnc1SCCNCc1cc(Cl)ccc1OCc1ccccc1	DT40 TDP1 no CPT 23µM, DT40 TDP1 CPT 26µM
O=C(NCc1nc2ccccc2[nH]1)c1ccc([N+](=O)[O-])cc1	D3 antag inconclusive
Cc1ccc(S(=O)(=O)Nc2ccc3c(c2)n(C)c(=O)n3C)c(C)c1	DT40 TDP1 no CPT 20.6µM, DT40 TDP1 CPT inconclusive (no result: ClpP mod)
COc1ccc(CN(CCN(C)C)c2ncccn2)cc1	none (no result: IL1B secr inh, D3 antag, ClpP mod)
C[C@@H]1CCCCO[C@@H](CN(C)S(=O)(=O)c2cccs2)[C@@H](C)CN([C@H](C)CO)C(=O)c2cc(NS(=O)(=O)c3ccccc3)ccc2O1	IL1B secr inh inconclusive, DT40 TDP1 no CPT 8.2µM, DT40 TDP1 CPT 16.4µM
CC(C)(C)OC(=O)N1CCC(c2nnc(SCc3ccccc3)o2)CC1	none (no result: IL1B secr inh, D3 antag, DT40 TDP1 no CPT, DT40 TDP1 CPT)
C#Cc1ccc([C@H]2C=C(C(=O)NC3CC3)O[C@@H](OCC)[C@@H]2CCCO)cc1	DT40 TDP1 no CPT 23µM, DT40 TDP1 CPT inconclusive
CCSc1nnc(NC(=O)c2csc(C)c2)s1	none
COc1ccc(Cl)cc1NC(=O)c1nc(S(C)(=O)=O)ncc1N(Cc1ccc(C)cc1)Cc1ccco1	DT40 TDP1 no CPT 9.2µM, DT40 TDP1 CPT 8.2µM (no result: IL1B secr inh, D3 antag)
CC12CCC(=O)N1C(C(=O)OCc1c(Cl)cccc1Cl)CS2 (centres undefined)	none (no result: ClpP mod)
Cc1cc(NC(=O)CCCn2ccc([N+](=O)[O-])n2)n(Cc2ccc(F)cc2)n1	none
CC1CCCCC12NC(=O)N(CC(=O)Nc1cccnc1)C2=O (centres undefined)	none
CCOC(=O)c1ccc(S(=O)(=O)Nc2ccc(N3CCOCC3)cc2)cc1	DT40 TDP1 no CPT inconclusive, DT40 TDP1 CPT 21µM (no result: ClpP mod)
Cc1cc(NC(=O)CN(C)S(=O)(=O)c2ccc3c(c2)CCC(=O)N3)ccc1Br	DT40 TDP1 no CPT 20.6µM, DT40 TDP1 CPT 29.1µM (no result: IL1B secr inh, D3 antag)
